Assay results from PubChem BioAssay (EPA / NIEHS).
“And” between values parts separate entries of the source, which are not always exact repeats. Equal values may be shown once. More than one record can exist for a structure, and the calls need not agree. The source made the active and inactive calls. Rule for the calls: active = hit-call score of the fitted dose curve at least 0.9, where 1 is the maximum; inactive = score below 0.9.

read-out: Vascular cell adhesion molecule 1 (VCAM1), VCAM1 (gene 7412); experiment: BSK_hDFCGF_VCAM1: BioMAP Diversity Plus: hDFCGF Assay for Vascular cell adhesion molecule 1 (VCAM1) Biomarker Activity (AID 2283065); settings: primary human foreskin fibroblasts; actives raise or lower the signal
Protocol: BSK_hDFCGF is a cell-based, multiplexed-readout assay that uses foreskin fibroblast, a human skin primary cell, with measurements taken at 24 hours after chemical dosing in a 96-well plate.BSK_hDFCGF_VCAM1 is an assay component measured in the BSK_hDFCGF assay. It measures VCAM-1 antibody related to regulation of gene expression using ELISA technology.Data from the assay component BSK_hDFCGF_VCAM1 was analyzed into 1 assay endpoint. This assay endpoint, BSK_hDFCGF_VCAM1, was analyzed with bidirectional fitting relative to DMSO as the negative control and baseline of activity. Using a type of binding reporter, gain or loss-of-signal activity can be used to understand changes in the signaling as they relate to the gene VCAM1. Furthermore, this assay endpoint can be referred to as a primary readout, because this assay has produced multiple assay endpoints where this one serves a signaling function. To generalize the intended target to other relatable targets, this assay endpoint is annotated to the cell adhesion molecules intended target family, where the subfamily is Immunoglobulin CAM.
The levels of cell surface (or secreted, indicated by the prefix "s") biomarker endpoints were measured by ELISA. Overt cytotoxicity to cells in confluent adherent cultures (all systems other than the BT system) was assessed by measuring total protein levels using sulforhodamine B (SRB) staining in parallel cultures at the time of biomarker measurements, indicated as SRB endpoints. For proliferation assays for adherent cell types, individual cell types are cultured at sub-confluence and relative cell numbers quantified by SRB staining at time points optimized for each system (48 h: 3C and CASM3C systems; 72 h: BT and HDF3CGF systems; 96 h: SAg system). SRB was performed by staining cells with 0.1% SRB after fixation with 10% TCA and reading wells at 560 nm.Viability and proliferation of PBMC (T cells) was quantified by Alamar Blue reduction for the SAg and BT systems. For PBMC viability (referred to as PBMC Cytotoxicity within the assay endpoint names), cells were plated (75,000/well in a 96-well plate) and then chemical samples added for 1 h before addition of activators, SEB and TSST-1 (20 ng/mL final concentration each). Cells were incubated for 90 h. Then, Alamar Blue (20 uL/well) (Invitrogen, Cat DAL1100) was added for 6 h, and the plates were read with a fluorescence microplate reader at 546/580 nm (excitation/emission). For PBMC proliferation, cells were plated and activated as above but incubated for only 16 h prior to addition of Alamar Blue. Plates were read after 6 h.

SMILES	outcome	AC50
CCON=C(CC)C1=C(O)CC(c2c(C)cc(C)cc2C)CC1=O (stereo not given)	inactive	
O=C(O)COc1nc(Cl)c(Cl)cc1Cl	inactive	
C=CCC1=C(C)[C@@H](OC(=O)[C@@H]2[C@@H](C=C(C)C)C2(C)C)CC1=O		29.6 µM (active)
COc1nc(NC(C)C)nc(NC(C)C)n1	inactive	
CS/C(C)=N/OC(=O)N(C)SN(C)C(=O)O/N=C(\C)SC	inactive	
CC1=C(C(=O)Nc2ccccc2)SCCO1	inactive	
COc1nc(C)nc(NC(=O)NS(=O)(=O)c2ccccc2CCC(F)(F)F)n1	inactive	
COc1ccc(C(c2ccc(OC)cc2)C(Cl)(Cl)Cl)cc1		20 µM (active)
CC(C)C1(C)N=C(c2nc3ccccc3cc2C(=O)O)NC1=O (stereo not given)	inactive	
CC(Oc1ccc(Cl)cc1Cl)C(=O)O (stereo not given)	inactive	
CCOc1cc(Oc2ccc(C(F)(F)F)cc2Cl)ccc1[N+](=O)[O-]	inactive	
CON(C)C(=O)Nc1ccc(Cl)c(Cl)c1	inactive	
CCCN(CCC)c1c([N+](=O)[O-])cc(S(N)(=O)=O)cc1[N+](=O)[O-]	inactive	32.7 µM (active) and 35.6 µM (active)
Cc1cc(Cl)ccc1OCC(=O)O	inactive	
CC(C)(C)c1ccc(CSc2cnn(C(C)(C)C)c(=O)c2Cl)cc1		31.6 µM (active)
CCOC(=O)C(Cl)Cc1cc(-n2nc(C)n(C(F)F)c2=O)c(F)cc1Cl (stereo not given)	inactive	
Cc1c(F)c(F)c(COC(=O)C2C(/C=C(\Cl)C(F)(F)F)C2(C)C)c(F)c1F (stereo not given)	inactive	
CCNc1nc(Cl)nc(NCC)n1	inactive	
C#CCOS(=O)OC1CCCCC1Oc1ccc(C(C)(C)C)cc1 (stereo not given)		3.65 µM (active)

SMILES	outcome	AC50
COc1nc(C)nc(NC(=O)NS(=O)(=O)c2ccccc2Cl)n1	inactive	
N#Cc1cc(Br)c(O)c(Br)c1	inactive	
CCc1nn(C)c(C(=O)NCc2ccc(C(C)(C)C)cc2)c1Cl		20 µM (active)
CC(C)Oc1cc(-n2nc(C(C)(C)C)oc2=O)c(Cl)cc1Cl		32 µM (active)
CCCCNC(=O)n1c(NC(=O)OC)nc2ccccc21	inactive	
CCCCOC(=O)c1ccccc1C(=O)OCCCC	inactive	14 µM (active)
CNC(=O)ON=CC(C)(C)SC	inactive	
CNC(=S)S	inactive	
COC(=O)N(OC)c1ccccc1COc1ccn(-c2ccc(Cl)cc2)n1	inactive	
Cc1ccc(-c2c(Cl)nc(C#N)n2S(=O)(=O)N(C)C)cc1		4.39 µM (active)
CCOP(=S)(OCC)SCn1c(=O)oc2cc(Cl)ccc21		15.6 µM (active)
C=CC1(C)OC(=O)N(c2cc(Cl)cc(Cl)c2)C1=O (stereo not given)	inactive	
CCOC(=O)CC(SP(=S)(OC)OC)C(=O)OCC (stereo not given)	inactive	
CCCCC(CC)COC(=O)c1ccccc1C(=O)OCC(CC)CCCC (stereo not given)	inactive	
Fc1ccc(Oc2ccnc3cc(Cl)cc(Cl)c23)cc1		13.2 µM (active)
O=C(Nc1ccccc1)Nc1ccnc(Cl)c1	inactive	
COC(=O)c1ccccc1C(=O)OC	inactive	
CCCCNC(=O)OCC#CI		3.08 µM (active) and 10.7 µM (active)
O=C(O)c1nc(Cl)ccc1Cl	inactive	
